Among all 55,000 […] or so, about 2,500 (4.5%) were called active. Rule as the data show it: active = GI50 up to about 1.1 µM and inactive = higher. The list is a sample of the results. Entries with a potency or affinity are not part of this list.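 Test compounds were applied to cells in 96-well plates for 48 hours at 5 doses. GI50 marks 50% less growth.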

For this assay, the system named is EKVX. Briefly: NCI tumour cell line growth inhibition, 48 h.
In the case of “[Bis(aminomethyl)pentamethylenesilane]dichloropaltinum(II), CHEMBL2146202”, the GI50 was 18.2 µM.

The substance “[Bis(aminomethyl)ethylmethylsilane]tetrachloroplatinum(IV), CHEMBL2146192” had a GI50 of 29.6 µM.

Substance “[Bis(aminomethyl)tetramethylenesilane]tetrachloropaltinum(IV), CHEMBL2146189” gave a GI50 of 40.9 µM.

As to “[Bis(aminomethyl)tetramethylenesilane]dichloropaltinum(II), CHEMBL2146205”, the GI50 turned out to be 55.6 µM.

As for “[Bis(aminomethyl)dimethylsilane]tetrachloroplatinum(IV), CHEMBL2146190”, the GI50 was determined as 38.2 µM.

Regarding CISPLATIN, CHEMBL11359, the GI50 was found to be 7.1 µM.

Substance “[Bis(aminomethyl)diethylsilane]tetrachloroplatinum(IV), CHEMBL2146203” came in with a GI50 of 31.6 µM.

Take “mu-(1,7-nanodiamine-N,N')bis-(cis-aminedichloroplatimum (II)), CHEMBL2146215”: the GI50 was greater than 100 µM.

“[Bis(aminomethyl)dimethylsilane]dichloroplatinum (II), CHEMBL2146201” showed a GI50 greater than 100 µM.

“[Bis(aminomethyl)pentamethylenesilane]tetrachloropaltinum(IV), CHEMBL2146204” yielded a GI50 of 56.1 µM.

Substance “cis-Bis[[(trimethylsilyl)methyl]amino]tetrachloroplatinum(IV), CHEMBL2146191” showed a GI50 of 4.68 µM.

The record behind these values is ChEMBL document CHEMBL1201862, “PubChem BioAssay data set” (2004).
